Results filed as inconclusive are left out. Where a call stands in place of a potency, no number is given. The source made the active and inactive calls. The call rests on the fitted dose curve; in most records, active means well fitted inhibition curve with a large enough effect; inconclusive means small, poorly fitted or top-dose-only effect; inactive means flat fitted curve, though single readings scatter.
Assays:
Assay in all cases: qHTS profiling for inhibitors of Plasmodium falciparum proliferation (AID 504749); further: nearly all actives have a fitted effect of over 60% in size
Conditions in all cases: P. falciparum in erythrocytes, SYBR Green DNA, 72 h; series mostly up to 28.7 µM
AA1029 = tested on: AA1029
How it was run: (§1)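 Infected RBCs, 0.3% parasitemia/2.5% Hct final; cpd 72 h, 37 C, 5% CO2; lysis buffer with saponin/triton/SYBR Green I, o/n RT dark; FI 485/535; norm. to artemisinin (0.29 uM) and DMSO.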

AS120 = tested on: AS120
How it was run: as §1

ATS189 = tested on: ATS189
How it was run: as §1

ATS95 = tested on: ATS95
How it was run: as §1

C2A = tested on: C2A
How it was run: as §1

CP185 = tested on: CP185
How it was run: as §1

CP191 = tested on: CP191
How it was run: as §1

CP192 = tested on: CP192
How it was run: as §1

CP211 = tested on: CP211
How it was run: as §1

CP215 = tested on: CP215
How it was run: as §1

CP217 = tested on: CP217
How it was run: as §1

CP237 = tested on: CP237
How it was run: as §1

CP238 = tested on: CP238
How it was run: as §1

CP247 = tested on: CP247
How it was run: as §1

CP252 = tested on: CP252
How it was run: as §1

CP256 = tested on: CP256
How it was run: as §1

CP250 = tested on: CP250
How it was run: as §1

CP194 = tested on: CP194
How it was run: as §1

CP201 = tested on: CP201
How it was run: as §1

CP203 = tested on: CP203
How it was run: as §1
Potency means the concentration at half of the fitted maximal effect.

Compound | Potency (AA1029) | Potency (AS120) | Potency (ATS189) | Potency (ATS95) | Potency (C2A) | Potency (CP185) | Potency (CP191) | Potency (CP192) | Potency (CP211) | Potency (CP215) | Potency (CP217) | Potency (CP237) | Potency (CP238) | Potency (CP247) | Potency (CP252) | Potency (CP256) | Potency (CP250) | Potency (CP194) | Potency (CP201) | Potency (CP203)
Oc1cccc[c]1[Hg][Cl] | 11.2 µM (active) | 7.94 µM (active) | 12.6 µM (active) | 10 µM (active) | 12.6 µM (active) | 7.94 µM (active) | 10 µM (active) | 15.1 µM (active) | 9.53 µM (active) | 10.7 µM (active) | 8.91 µM (active) | 10 µM (active) | 11.2 µM (active) | 8.91 µM (active) | 12.6 µM (active) | 11.2 µM (active) | – | – | – | –
C=CCC1(C(C)CCC)C(=O)N=C(S)NC1=O (centres undefined) | inactive | inactive | inactive | inactive | inactive | inactive | inactive | – | – | – | inactive | inactive | inactive | inactive | inactive | inactive | inactive | – | – | –
OC(c1ccccc1)(c1ccccc1)C1CN2CCC1CC2 (centres undefined) | – | inactive | inactive | inactive | inactive | inactive | – | inactive | inactive | – | inactive | – | inactive | – | inactive | inactive | inactive | inactive | inactive | inactive
C[C@H]1CCC[C@H](O)CCCCCc2cc(O)cc(O)c2C(=O)O1 | – | – | inactive | inactive | inactive | inactive | – | inactive | inactive | – | – | – | inactive | inactive | inactive | inactive | – | – | inactive | inactive
C[CH2][Hg][S]c1ccccc1C(=O)O | 3.16 µM (active) | 3.16 µM (active) | 3.55 µM (active) | 2 µM (active) | 3.98 µM (active) | 2 µM (active) | 3.55 µM (active) | 4.78 µM (active) | 4.26 µM (active) | 1.51 µM (active) | 3.98 µM (active) | 1.26 µM (active) | 3.55 µM (active) | 3.16 µM (active) | 3.16 µM (active) | 3.16 µM (active) | 3.55 µM (active) | 3.01 µM (active) | 4.26 µM (active) | –
c1cc2c(c(NC3=NCCN3)c1)CCCC2 | inactive | inactive | inactive | inactive | inactive | inactive | inactive | – | – | – | inactive | inactive | inactive | inactive | inactive | inactive | inactive | – | – | –
CNC(=O)Oc1ccccc1C(=O)Nc1ccccc1 | – | – | – | – | inactive | inactive | – | inactive | inactive | – | – | inactive | inactive | – | inactive | – | inactive | – | inactive | inactive
CCN(CC)C(=O)/C(Cl)=C(\C)OP(=O)(OC)OC | inactive | inactive | inactive | inactive | inactive | inactive | inactive | – | – | – | inactive | inactive | inactive | inactive | inactive | inactive | inactive | – | – | –
CCC1(c2ccccc2)C(=O)NC(=O)N(C(=O)c2ccccc2)C1=O (centres undefined) | inactive | inactive | inactive | inactive | inactive | inactive | – | inactive | inactive | inactive | inactive | inactive | inactive | – | inactive | inactive | inactive | inactive | inactive | inactive
CNC(=O)OCC[N+](C)(C)C | inactive | inactive | inactive | inactive | inactive | inactive | inactive | inactive | – | inactive | inactive | inactive | inactive | inactive | inactive | inactive | inactive | inactive | inactive | inactive
CCC1C(C)=NN=C(c2ccc(OC)c(OC)c2)c2cc(OC)c(OC)cc21 (centres undefined) | inactive | inactive | inactive | inactive | inactive | inactive | inactive | inactive | – | – | inactive | – | inactive | inactive | inactive | inactive | inactive | inactive | inactive | inactive
CN1C2CCC1CC(OC(c1ccccc1)c1ccc(Cl)cc1)C2 (centres undefined) | 11.2 µM (active) | 11.2 µM (active) | 10 µM (active) | 8.91 µM (active) | 11.2 µM (active) | 12.6 µM (active) | 4.47 µM (active) | – | 15.1 µM (active) | 10.7 µM (active) | 7.08 µM (active) | 11.2 µM (active) | 10 µM (active) | 10 µM (active) | 7.94 µM (active) | 7.08 µM (active) | 10 µM (active) | 10.7 µM (active) | – | 12 µM (active)
O=c1c2ccccc2[se]n1-c1ccccc1 | inactive | – | – | inactive | inactive | – | – | inactive | – | inactive | – | – | – | – | inactive | inactive | – | – | inactive | inactive
F/C(COc1ccc2c(c1)[nH]c1ccccc12)=C1/CN2CCC1CC2 | 10 µM (active) | 4.47 µM (active) | – | 11.2 µM (active) | – | – | 11.2 µM (active) | – | – | inactive | – | 6.31 µM (active) | 11.2 µM (active) | – | – | – | – | – | inactive | –
[Cl-].[Cl-].[Hg+2] | – | – | – | – | – | – | inactive | inactive | – | inactive | 8.91 µM (active) | – | 10 µM (active) | – | – | – | inactive | – | – | inactive
O=Cc1ccco1 | inactive | – | inactive | inactive | inactive | inactive | inactive | inactive | inactive | inactive | inactive | inactive | inactive | inactive | inactive | inactive | inactive | inactive | inactive | inactive
CC1CCC(C(C)C)C(OC(=O)c2ccccc2N)C1 (centres undefined) | inactive | inactive | – | – | inactive | inactive | inactive | inactive | inactive | inactive | inactive | – | inactive | inactive | inactive | inactive | inactive | inactive | inactive | inactive
CN1CCCC(=C(c2cccs2)c2cccs2)C1 | – | – | – | – | inactive | – | inactive | inactive | – | – | – | 4.47 µM (active) | – | – | – | inactive | inactive | – | inactive | –
CCCC(=O)OC(C(Cl)(Cl)Cl)P(=O)(OC)OC (centres undefined) | inactive | inactive | inactive | – | inactive | inactive | inactive | inactive | – | – | inactive | inactive | inactive | inactive | inactive | – | inactive | inactive | inactive | inactive
